Shown are actives, neighbours in structure and some others; about 3.5% of the full set was active somewhere.
MITF primary: MITF inhibitors, primary screen, biochemical, AlphaScreen, human; Microphthalmia-associated transcription factor (Homo sapiens), O75030; AlphaScreen MITF homodimerization, bead proximity signal; inhibition, % at 2.6 µM; 650,000 tested, 0.91% active; in the data active = inhibition above about 50%;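 also: 0% = vehicle wells with protein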
TEAD-YAP block: TEAD-YAP interaction inhibition, primary screen, TEAD-YAP interaction inhibitor project, luminescence, HEK-TIYL cells | inhibition, % at 9.12 µM | 640,000 tested, 1.4% active | TEAD-Gal4/YAP UAS-luciferase luminescence; in the data active = inhibition above about 32%;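 also: 0% = median of test compound wells and 100% = reference inhibitor wells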
GPR151 ag: activators of human GPR151, primary screen, cell-based, PathHunter beta-arrestin, luminescence; PathHunter beta-arrestin GPR151 cells; activation, % at 11.2 µM; 650,000 tested, 1% active; AID 1508602, 2020; G-protein coupled receptor 151 (Homo sapiens), Q8TDV0; in the data active = activation above about 4.9%;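 also: 0% = median of compound wells and 100% = cells with positive control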
FBW7 act: FBW7 E3 ligase activators, primary screen, biochemical, AlphaScreen, human; normalized activity (activation), % at 26.1 µM; AID 1259310, 2017; AlphaScreen FBW7–phospho-cyclin E peptide binding, activator screen; 650,000 tested, 0.13% active; in the data active = normalized activity above about 1.9%;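 also: purified mutant Fbw7 with reduced substrate affinity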
* = called active by the depositor; . = no result given.

SMILES	MITF primary	TEAD-YAP block	GPR151 ag	FBW7 act
COc1ccc(N=C2SC(CC(=O)Nc3ccccc3)C(=O)N2CCN(C)C)cc1 (stereo unspecified)	18	3	0	0
Fc1ccc(-c2nsc3c(N4CCOCC4)ncnc23)cc1	-1	68*	0	0
COc1ccc(C(=O)C2CCCN(C(=O)Cn3nc(C)nc3C)C2)c(C)c1 (stereo unspecified)	16	-7	1	0
C=CCn1c(Sc2ccc([N+](=O)[O-])cn2)nnc1-c1ccc(OC)cc1	-7	48*	0	0
CN(C)S(=O)(=O)c1cccc(NC(=S)Nc2ccccc2C#N)c1	-3	87*	1	0
Cn1c(O)c(N=Nc2ccc(S(=O)(=O)O)cc2)c(=O)n(C)c1=O	23	-9	-1	0
CCOC(=O)c1c(-c2ccccc2)oc2cc(Br)c(OC(C)=O)cc12	5	-2	0	0
Oc1c(C=Nc2ccc(I)cc2)sc2ccccc12	10	14	0	0
CC(=O)Nc1ccc(Nc2nc(Nc3ccncc3)nc3c2ncn3-c2ccccc2)cc1	-14	45*	-2	3.4*
CC(=O)Nc1cccc(C(F)(F)F)c1	-9	-4	0	0
COc1cc(NC(=O)c2csc(-c3cccc(C(C)=O)c3)n2)cc(OC)c1OC	13	30	-1	0
c1ccc(N2CCN(c3nc(Nc4ccc(N5CCOCC5)cc4)c4ncn(-c5ccsc5)c4n3)CC2)nc1	20	38*	0	0
CC(=O)Nc1ccc(S(=O)(=O)N2CCN(Cc3ccccc3[N+](=O)[O-])CC2)cc1	-5	3	1	0
Cc1cccc(N(C)c2ccnc3c(-c4cccc(C(N)=O)c4)cnn23)c1	-10	34*	2	0
NNC(=O)C(Cc1ccc(O)cc1)NC(=O)C(CO)NC(=O)OCc1ccccc1 (stereo unspecified)	9	13	-1	2.1*
CCOc1ccc(NC(=O)c2cccc3ccccc23)c([N+](=O)[O-])c1	25	43*	-2	0
Cc1csc(SCC(=O)c2cc(C)n(Cc3cccs3)c2C)n1	3	59*	-1	0
Cc1cc(C(=O)N2CCN(Cc3ccccc3)CC2)on1	16	-3	0	1.9*
N#CCCN(C(=O)CCl)c1ccc(F)cc1	3	82*	0	0
Cc1ccc(-n2cc(-c3ccccc3)c3c(NC(C)C)ncnc32)cc1	-1	-7	-1	0
CN(C)c1ccc(/C=N/NC(=O)c2n[nH]c3c2CCC3)cc1	10	35*	1	0
COc1cc(S(=O)(=O)N2CCN(CCO)CC2)ccc1NC(C)=O	7	2	1	0
CC(=O)Nc1ccnn1C1CCN(Cc2cnc(-c3ccccc3)s2)CC1	-1	67*	-5	0
COc1ccc(-n2nnc3c(SCC(=O)Nc4ccc(NC(C)=O)cc4)ncnc32)cc1	4	9	0	0
O=C(CN1CCCC1)Nc1ccc(-c2nc3cc(NC(=O)CN4CCCC4)ccc3o2)cc1	-3	36*	0	0
SMILES	MITF primary	TEAD-YAP block	GPR151 ag	FBW7 act
N#CC(=C1Nc2ccccc2N1)c1nc(C#N)c(C#N)nc1N1CCN(c2ccccc2)CC1	1	7	0	0
COC(=O)c1cccc2c1NC(C(=O)O)C1CC=CC21 (stereo unspecified)	76*	6	0	0
COc1cn(-c2ccc(F)cc2)nc1C(=O)Nc1ccccc1SC	6	32*	1	0
CC(=O)c1cccc(NC(=O)CCC(=O)Nc2cccc(C(C)=O)c2)c1	10	9	-1	0
COc1cccc(C2C3=C(CC(C)(C)CC3=O)Nc3nc(SC)nn32)c1OC (stereo unspecified)	-20	-10	0	0
CC1(C(=O)O)NCCc2cc(O)c(O)cc21 (stereo unspecified)	66*	.	0	0
O=C(NCCOc1ccccc1)c1cccc(Nc2ccc(-n3ccnc3)cc2)n1	11	61*	2	0
CC1Cc2ccccc2N1S(=O)(=O)c1nnc(NC(=O)c2ccccc2)s1 (stereo unspecified)	4	6	0	0
O=C(COc1ccccc1[N+](=O)[O-])Nc1ccc(Cl)cn1	6	-56	-1	0
O=C(Nc1ccc2[nH]c(=O)[nH]c2c1)c1cc2ccccc2o1	12	-12	1	0
O=C(Nc1cccc(-c2nc3ccccc3o2)c1)c1cc(=O)c2ccccc2o1	-2	-1	0	0
Cc1cc(C)n(CCc2nc3c4ccccc4nc(=S)n3[nH]2)n1	7	49*	0	0
